Test system: Vero E6 infected with SARS-CoV-2
Assay: inhibition of SARS-CoV-2 cytopathic effect; higher = more antiviral protection, active = above 15
Settings: 48 h

Measured: inhibition of SARS-CoV-2 cytopathic effect

NNC(=O)c1ccncc1 [isoniazid]
inactive: 1 nM -3.24% | 8.33 nM 0.31% | 100 nM 0.58% | 833.33 nM 3.21% | 10000 nM -1.15%

COc1ccc(C(Cl)=C(c2ccc(OC)cc2)c2ccc(OC)cc2)cc1 [chlorotrianisene]
inactive: 1 nM -2.25% | 8.33 nM 0.16% | 100 nM -0.43% | 833.33 nM -2.65% | 10000 nM 5.78%

CCOC(=O)CNC(=O)[C@@H]1CCCN1C(=O)Cc1ccccc1
inactive: 1 nM 0.67% | 8.33 nM -0.95% | 100 nM 3.29% | 833.33 nM 2.08% | 10000 nM 1.46%

Cc1cccc(CN2CCN(C(c3ccccc3)c3ccc(Cl)cc3)CC2)c1 (stereo not given) [meclizine]
inactive: 1 nM 4.53% | 8.33 nM 3.44% | 100 nM 2.18% | 833.33 nM 4.25% | 10000 nM 3.46%

O=C(NC(O)C(Cl)(Cl)Cl)NC(O)C(Cl)(Cl)Cl (stereo not given) [dicloralurea]
inactive: 1 nM -4.23% | 8.33 nM -2.71% | 100 nM -0.82% | 833.33 nM -3.4% | 10000 nM -4.69%

O=c1c(-c2ccc(O)cc2)coc2cc(O)cc(O)c12 [genistein]
inactive: 1 nM -1.79% | 8.33 nM 1.66% | 100 nM 2.02% | 833.33 nM 3.3% | 10000 nM -1.82%

CC(C)CN(C[C@@H](OP(=O)(O)O)[C@H](Cc1ccccc1)NC(=O)O[C@H]1CCOC1)S(=O)(=O)c1ccc(N)cc1 [fosamprenavir]
inactive: 1 nM -0.69% | 8.33 nM 0.83% | 100 nM 0.76% | 833.33 nM -0.52% | 10000 nM -2.55%

Cc1cc(-c2ccc(CC(=O)Nc3ccc(-c4cccnc4)cc3)cc2)ccn1
inactive: 1 nM -2.73% | 8.33 nM -2.58% | 100 nM -2.93% | 833.33 nM 4.57% | 10000 nM 7.2%

CC(C)S(=O)(=O)NC[C@H](C)c1ccc(-c2ccc(CCNS(C)(=O)=O)cc2)cc1 [mibampator]
inactive: 1 nM -0.11% | 8.33 nM -1.29% | 100 nM -1.07% | 833.33 nM 1.62% | 10000 nM 4.07%

COc1ccc(C(=O)/C(Cc2cc(OC)c(OC)c(OC)c2)=C(\C(=O)O)c2ccc3c(c2)OCO3)cc1
inactive: 1 nM -2.66% | 8.33 nM -0.48% | 100 nM -0.33% | 833.33 nM 1.73%
active: 10000 nM 17.8%

Nc1nc2ccc(Cl)cc2c2nc(-c3ccco3)nn12
inactive: 1 nM 3.02% | 8.33 nM 1.43% | 100 nM -1.65% | 833.33 nM -3.37% | 10000 nM 1.46%

Fc1ccc(CNc2ncnc3ccc(F)cc23)cc1 [spautin-1]
inactive: 1 nM -1.85% | 8.33 nM -0.71% | 100 nM -0.05% | 833.33 nM -0.85% | 10000 nM -1.95%

COc1ccc(CCN(C)CCCN2CCc3cc(OC)c(OC)cc3CC2=O)cc1OC [zatebradine]
inactive: 1 nM 0.14% | 8.33 nM 1.94% | 100 nM 1.29% | 833.33 nM 0.25% | 10000 nM -2.07%

C[N+](C)(C)CC(O)CC(=O)[O-] (stereo not given) [carnitine-(D/L)]
inactive: 1 nM -1.88% | 8.33 nM -0.98% | 100 nM 0.43% | 833.33 nM 3.52% | 10000 nM 5.12%

CN(C)[C@@H](CCOc1cccc2ccccc12)c1ccccc1 [dapoxetine]
inactive: 1 nM 1.42% | 8.33 nM 3.51% | 100 nM 1.54% | 833.33 nM 0.31% | 10000 nM 1.17%

CCCCCCCCCCCCCC(=O)OC(C)C [isopropyl-myristate]
inactive: 1 nM 0.54% | 8.33 nM 0.41% | 100 nM 2.06% | 833.33 nM 1.1% | 10000 nM -0.15%

CC(=O)CCCCn1c(=O)c2c(ncn2C)n(C)c1=O [pentoxifylline]
inactive: 1 nM 3.31% | 8.33 nM 2.23% | 100 nM 0.1% | 833.33 nM 1.21% | 10000 nM -0.68%

CC(C)(C)NCC(O)COc1cccc2c1CCC(=O)N2 (stereo not given) [carteolol]
inactive: 1 nM 2.16% | 8.33 nM 1.11% | 100 nM 0.54% | 833.33 nM 2.62% | 10000 nM -0.66%

NC(CO)(CO)CO [trometamol]
inactive: 1 nM -0.18% | 8.33 nM -2.53% | 100 nM -0.26% | 833.33 nM 2.08% | 10000 nM 4.11%

CC(C)(Cc1c[nH]c2ccc(Cl)cc12)NCCOc1ccccc1OCC1CC1
inactive: 1 nM 0.45% | 8.33 nM -0.91% | 100 nM 0.78% | 833.33 nM -2.24% | 10000 nM -19.4%

Nc1nc(=O)n([C@@H]2CS[C@H](CO)O2)cc1F [emtricitabine]
inactive: 1 nM -0.33% | 8.33 nM -2.03% | 100 nM 4.2% | 833.33 nM -0.69% | 10000 nM -0.34%

c1ccc(CCCCN2CCC(c3ccccc3)CC2)cc1
inactive: 1 nM -1.33% | 8.33 nM -0.15% | 100 nM 2.71% | 833.33 nM 1.08% | 10000 nM -0.99%

COc1ccc2c(c1OC)C(=O)O[C@@H]2[C@H]1c2c(cc3c(c2OC)OCO3)CCN1C [noscapine]
inactive: 1 nM -3% | 8.33 nM 0.3% | 100 nM -0.27% | 833.33 nM -0.71% | 10000 nM -2.79%

COC(=O)C1=CO[C@@H](O[C@@H]2O[C@H](CO)[C@@H](O)[C@H](O)[C@H]2O)[C@@H]2C(CO)=CC[C@H]12 [geniposide]
inactive: 1 nM -1.56% | 8.33 nM -1.45% | 100 nM -10.1% | 833.33 nM -17% | 10000 nM -18.6%

Nc1nc(=O)c2nc(CNc3ccc(C(=O)N[C@@H](CCC(=O)O)C(=O)O)cc3)cnc2[nH]1 [folic-acid]
inactive: 1 nM -1.27% | 8.33 nM 1.24% | 100 nM 0.24% | 833.33 nM 1.38% | 10000 nM -0.44%

Nc1nc(NC2CC2)cc(-c2cccc(Cl)c2Cl)n1
inactive: 1 nM 0.66% | 8.33 nM -1.17% | 100 nM -1.96% | 833.33 nM -0.45% | 10000 nM -1.5%

O=C(O)C(O)Cc1ccc(O)c(O)c1 (stereo not given) [sodium-danshensu]
inactive: 1 nM 1.07% | 8.33 nM -0.48% | 100 nM 2.17% | 833.33 nM -0.61% | 10000 nM -1.7%

Cc1cc(=O)n(-c2ccccc2)n1C [phenazone]
inactive: 1 nM 1.97% | 8.33 nM -0.88% | 100 nM -1.01% | 833.33 nM -0.52% | 10000 nM 0.53%

C/C(=C\CNc1ncnc2[nH]cnc12)CO [zeatin]
inactive: 1 nM -3.72% | 8.33 nM -2.49% | 100 nM -0.97% | 833.33 nM 0.86% | 10000 nM -1.15%

Clc1cccc2c1CN(C1=NCCN1)C2
inactive: 1 nM 1.97% | 8.33 nM 3.31% | 100 nM 3.22% | 833.33 nM 2.65% | 10000 nM -2.32%

Cc1ccnc(NS(=O)(=O)c2ccc(N)cc2)n1 [sulfamerazine]
inactive: 1 nM 2.3% | 8.33 nM 2.7% | 100 nM -1.58% | 833.33 nM -0.16% | 10000 nM -0.59%

CCc1c(C(=O)C(N)=O)c2c(OCC(=O)O)cccc2n1Cc1ccccc1 [varespladib]
inactive: 1 nM 2.9% | 8.33 nM -0.54% | 100 nM 1.35% | 833.33 nM 1.32% | 10000 nM 0.87%

CNCCC(Oc1ccccc1OC)c1ccccc1 (stereo not given) [nisoxetine]
inactive: 1 nM -1.97% | 8.33 nM 0.21% | 100 nM 4.4% | 833.33 nM 7.73% | 10000 nM -0.07%

CCCCC[C@H](O)/C=C/[C@H]1[C@H](O)CC(=O)[C@@H]1CCCCCCC(=O)O [alprostadil]
inactive: 1 nM 1.09% | 8.33 nM 3.65% | 100 nM 0.04% | 833.33 nM -3.27% | 10000 nM 0.55%

Nc1nc(=O)[nH]cc1F [flucytosine]
inactive: 1 nM -1.58% | 8.33 nM -2.1% | 100 nM 0.5% | 833.33 nM 2.44% | 10000 nM 1.48%

CC(C)c1c(NC(=O)Nc2ccc(Cl)cc2)c(=O)n(-c2ccccc2)n1C
inactive: 1 nM 0.15% | 8.33 nM 0.39% | 100 nM 0.07% | 833.33 nM -1.16% | 10000 nM -0.11%

COc1ccccc1Oc1c(NS(=O)(=O)c2ccc(C(C)(C)C)cc2)nc(-c2ncccn2)nc1OCCO [bosentan]
inactive: 1 nM -0.62% | 8.33 nM 1.39% | 100 nM 1.79% | 833.33 nM -3.3% | 10000 nM -1.84%

O=c1ccc2cc3ccoc3cc2o1 [psoralen]
inactive: 1 nM -1.78% | 8.33 nM 1.39% | 100 nM 1.55% | 833.33 nM 0.22% | 10000 nM -0.41%

CC(C)(C)[C@H]1CC[C@H](CC2=C(O)C(=O)c3ccccc3C2=O)CC1 [buparvaquone]
inactive: 1 nM 1.01% | 8.33 nM 3.57% | 100 nM 2.36% | 833.33 nM 0.32% | 10000 nM -5.12%

Cc1ccc(C)c(OCCCC(C)(C)C(=O)O)c1 [gemfibrozil]
inactive: 1 nM 0.62% | 8.33 nM -0.19% | 100 nM -0.2% | 833.33 nM 0.31% | 10000 nM -0.46%

C1N2CN3CN1CN(C2)C3 [methenamine]
inactive: 1 nM -3.74% | 8.33 nM 0.58% | 100 nM -1.64% | 833.33 nM -0.2% | 10000 nM -1.08%

CC[C@H](C)C(=O)O[C@H]1C[C@H](O)C=C2C=C[C@H](C)[C@H](CC[C@@H](O)C[C@@H](O)CC(=O)O)[C@H]21
inactive: 1 nM 0.27% | 8.33 nM 3.73% | 100 nM 2.53% | 833.33 nM 6.3% | 10000 nM 1.69%

Reference: the supplement of paper PMC13380429
